# The supplement of paper PMC10127200
# Structures can show the parent of a compound that is named as a salt.
# How the values were obtained:
# Test in all cases: Euclidean distance of Cell Painting phenotypic profile (signed KS, 77 features) to DMSO centroid (dimensionless distance); 5 or 10 uM (library dependent); higher = stronger phenotypic change vs DMSO (phenoactivity)
# Conditions in all cases: 48 h
# [1] = system: 786-O
# Outline: (§1)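 Harmony extracted 77 features from 20X confocal images (9 fields/well) of stained cells, scoring each as a signed Kolmogorov-Smirnov statistic against same-plate vehicle wells. The cells, five cancer lines and a healthy fibroblast line, had received library compounds for 48 h at 10 or 5 uM depending on library, with 0.1% DMSO final. Phenoactivity is the Euclidean distance from each plate-position-corrected, correlation-weighted, top-dose replicate-averaged profile to the median vehicle profile.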
# [2] = system: A549
# Outline: as §1
# [3] = system: DU145
# Outline: as §1
# [4] = system: FB
# Outline: as §1
# [5] = system: HEPG2
# Outline: as §1
# [6] = system: OVCAR4
# Outline: as §1
SMILES,Euclidean distance [1],Euclidean distance [2],Euclidean distance [3],Euclidean distance [4],Euclidean distance [5],Euclidean distance [6]
O=C1Nc2ccc(I)cc2/C1=C/c1cc(Br)c(O)c(Br)c1,1.58,0.975,0.984,1.02,0.668,1.3
Cc1c(F)cccc1NC(=O)Nc1ccc(Cl)c(S(=O)(=O)[C@H]2CCCNC2)c1O,1.18,0.479,0.758,1.15,0.926,1.49
COCCc1ccc(OCC(O)CNC(C)C)cc1 (stereo not given) [Metroprolol succinate],0.936,0.527,0.62,1.14,0.935,1.9
O=C(Nc1cc(Cl)cc(Cl)c1O)c1c(O)c(Cl)cc(Cl)c1Cl [Oxyclozanide],1.04,0.69,0.929,0.828,0.649,1.52
C[C@@H](Oc1cc(-n2cnc3ccc(CN4CCN(C)CC4)cc32)sc1C(N)=O)c1ccccc1C(F)(F)F,3.44,3.82,4.26,3.6,3.95,2.85
O=C(O)Cc1ccccc1Nc1c(Cl)cccc1Cl [Diclofenac Epolamine],0.939,0.571,1.14,0.969,0.65,1.22
C[C@@H](NCCCc1cccc(C(F)(F)F)c1)c1cccc2ccccc12 [Cinacalcet HCl],1.32,1.57,1.89,1.06,1.85,1.42
Cc1c(C(=O)N2CCOc3ccc(-c4ccc(N)nc4)cc3C2)ccc(S(C)(=O)=O)c1F,2.49,2.65,1.99,3.46,2.59,3.43
O=C(N[C@H](CO)[C@H](O)c1ccc([N+](=O)[O-])cc1)C(Cl)Cl [Chloramphenicol],1.22,1,1.35,0.994,0.584,1.3
Nc1nc(=O)c2nc(CNc3ccc(C(=O)N[C@@H](CCC(=O)O)C(=O)O)cc3)cnc2[nH]1 [Folic acid],1.19,0.776,0.987,0.817,0.743,1.25
CCCCOc1ccc(CC(=O)NO)cc1 [Bufexamac],1.36,1.11,0.87,1.25,0.883,1.39
CC(C)NCC(O)c1ccc(O)c(O)c1 (stereo not given) [Isoproterenol sulfate dihydrate],1.03,0.632,2.58,1.23,0.763,0.894
Cc1c(-c2ccnn2C)cc(C(=O)NCc2ccc(S(C)(=O)=O)cn2)c(=O)n1-c1cccc(C(F)(F)F)c1 [Alvelestat (AZD9668)],1.01,1.73,1.04,1.06,0.869,0.81
CC1(C)[C@@H](O[C@H]2O[C@H](C(=O)O)[C@@H](O)[C@H](O)[C@H]2O[C@@H]2O[C@H](C(=O)O)[C@@H](O)[C@H](O)[C@H]2O)CC[C@]2(C)[C@H]3C(=O)C=C4[C@@H]5C[C@@](C)(C(=O)O)CC[C@]5(C)CC[C@@]4(C)[C@]3(C)CC[C@@H]12 [Diammonium Glycyrrhizinate],1.05,1.68,1.1,0.929,0.457,1.73
CO/N=C(/C(=O)N[C@@H]1C(=O)N2C(C(=O)OCOC(=O)C(C)(C)C)=C(C)CS[C@H]12)c1csc(N)n1 [Cefetamet pivoxil hydrochloride],1.66,1.04,1.11,0.939,0.729,0.914
CC(C)(C)c1cc(C(C)(C)C)c(NC(=O)c2c[nH]c3ccccc3c2=O)cc1O [Ivacaftor (VX-770)],2.11,2.23,1.21,0.989,1.96,1.56
N[C@@H](CCC(=O)N[C@@H](CS)C(=O)NCC(=O)O)C(=O)O [Glutathione],1.52,1.12,1.48,1.03,0.978,1.55
CC(C)(C)NC[C@H](O)c1ccc(O)c(CO)c1 [levalbuterol tartrate],0.685,0.326,0.582,0.969,0.566,0.907
CN(C)[C@@H]1C(O)=C(C(N)=O)C(=O)[C@@]2(O)C(O)=C3C(=O)c4c(O)ccc(Cl)c4[C@@H](O)[C@H]3C[C@@H]12 [Demeclocycline HCl],0.985,0.836,0.951,1.05,0.887,1.53
CC(C)OC(=O)C1=CN(C(=O)c2ccc(F)c(F)c2)CC(C)(C)c2c1[nH]c1ccccc21,0.816,0.896,0.818,0.982,1.22,1.07
O=S(=O)(c1ccccc1)N(CC(F)(F)F)c1ccc(C(O)(C(F)(F)F)C(F)(F)F)cc1,1.13,1.85,1.07,1.62,2.12,1.43
O=c1ccn([C@@H]2O[C@H](COP(=O)(O)OP(=O)(O)OP(=O)(O)OP(=O)(O)OC[C@H]3O[C@@H](n4ccc(=O)[nH]c4=O)[C@H](O)[C@@H]3O)[C@@H](O)[C@H]2O)c(=O)[nH]1 [Diquafosol Tetrasodium],0.977,0.68,0.599,1.1,0.787,1.2
O=C1OCCN1/N=C/c1ccc([N+](=O)[O-])o1 [Furazolidone],1.14,1.26,1.02,1.13,0.999,1.09

SMILES,Euclidean distance [1],Euclidean distance [2],Euclidean distance [3],Euclidean distance [4],Euclidean distance [5],Euclidean distance [6]
O=C1OC(OC(=O)c2cccnc2Nc2cccc(C(F)(F)F)c2)c2ccccc21 (stereo not given) [Talniflumate],0.81,0.859,0.922,0.783,0.818,1
CCC(=O)NC[C@@H]1C[C@H]1c1cccc2c1CCO2 [Tasimelteon],1.21,1.04,0.924,1.26,0.397,1.28
CC(=O)O[C@H]1Cc2ccccc2N(C(N)=O)c2ccccc21 [Eslicarbazepine Acetate],0.621,0.976,0.966,1.39,1.17,1.64
CC1(C)CNc2cc(NC(=O)c3cccnc3NCc3ccncc3)ccc21 [Motesanib Diphosphate (AMG-706)],1.29,1.76,1.48,1.96,1.27,1.37
O=C(NCCS(=O)(=O)c1ccc(C(F)(F)F)cn1)c1ccc(Cl)cc1,0.975,1.54,1.57,0.817,0.723,1.18
COc1ccc2[nH]c([S@@+]([O-])Cc3ncc(C)c(OC)c3C)nc2c1 [NEXIUM (esomeprazole magnesium)],1.31,0.829,1.47,0.904,1.81,1.65
COc1ccc2[nH]c([S+]([O-])Cc3ncc(C)c(OC)c3C)nc2c1 (stereo not given) [Omeprazole Sodium],1.03,1.11,2.39,0.71,0.957,1.07
Nc1nccc(Oc2ccc(NC(=O)c3c[nH]cc(-c4ccc(F)cc4)c3=O)cc2F)c1Cl,1.57,1.17,1.56,1.94,1.17,1.62
CC(=O)Nc1ccc(OC(=O)c2ccccc2OC(C)=O)cc1 [Benorylate],1.08,1.08,1.31,1.41,0.561,1.13
Cc1ccc(Nc2nccc(N(C)c3ccc4c(C)n(C)nc4c3)n2)cc1S(N)(=O)=O,2.42,2.34,1.99,2.87,1.93,1.6
Nc1cccc2c1C(=O)N(C1CCC(=O)NC1=O)C2=O (stereo not given) [Pomalidomide],0.929,0.804,0.704,1.06,0.312,0.886
O=C(NC1CCOCC1)c1ccc(-c2cc(-c3c[nH]nc3-c3ccccn3)ccn2)cc1,1.22,0.965,0.674,1.3,1.01,0.73
CC[C@]1(O)C[C@@H]2CN(CCc3c([nH]c4ccccc34)[C@@](C(=O)OC)(c3cc4c(cc3OC)N(C)[C@H]3[C@@](O)(C(=O)OC)[C@H](OC(C)=O)[C@]5(CC)C=CCN6CC[C@]43[C@@H]65)C2)C1 [Vinblastine sulfate],3.25,3.68,4.31,3.49,3.33,3
COc1cc2nccc(Oc3ccc(NC(=O)C4(C(=O)Nc5ccc(F)cc5)CC4)cc3)c2cc1OC,2.21,2.82,1.36,3.32,2.4,3.08
CC(C)/N=c1\cc2n(-c3ccc(Cl)cc3)c3ccccc3nc-2cc1Nc1ccc(Cl)cc1 [Clofazimine],1.02,1.1,0.808,1.7,0.662,1.05
C[C@H](Cc1cc2c(c(C(N)=O)c1)N(CCCO)CC2)NCCOc1ccccc1OCC(F)(F)F [Silodosin],2.28,1.27,1.57,2.6,2.41,1.57
O=C(/C=C/C#Cc1cccc(NS(=O)(=O)c2ccccc2)c1)NO [Oxamflatin],3.39,3.01,2.81,4.53,2.79,3.64
O=C(O)[C@H]1O[C@@H](Oc2cc3oc(-c4ccccc4)cc(=O)c3c(O)c2O)[C@H](O)[C@@H](O)[C@@H]1O [Baicalin],1.89,0.742,1.25,1.48,0.763,1.22
Cn1cc(C(=O)[C@@H]2CCc3[nH]cnc3C2)c2ccccc21 [Ramosetron Hydrochloride],1.07,0.965,0.791,1.34,0.731,1.41
NC(=O)[C@@H](CCC(F)(F)F)N(Cc1ccc(-c2ncon2)cc1F)S(=O)(=O)c1ccc(Cl)cc1,2.13,1.14,1.04,2.28,1.48,0.855
COc1ccc(S(=O)(=O)N(C(C)=O)c2ccccc2/C=C/c2cc[n+]([O-])cc2)cc1,2.93,2.94,4.01,2.75,3.08,2.97
CC(C)CN(C[C@@H](O)[C@H](Cc1ccccc1)NC(=O)O[C@H]1CO[C@H]2OCC[C@H]21)S(=O)(=O)c1ccc(N)cc1 [Darunavir Ethanolate],0.575,0.867,1.31,0.84,0.355,0.797
